According to publication PMC5540273 (PLoS ONE, 2017):

Experiments:
Details in all cases: concentration: 1 μM, replicates: in singlicate; n = 1
[1] = test system: PIKFYVE
[2] = test system: PIM1
[3] = test system: PIM2
[4] = test system: PIM3
[5] = test system: PIP5K1A
[6] = test system: PIP5K1C
[7] = test system: PIP5K2B
[8] = test system: T1, PIP5K2C
T1 construct: gene PIP4K2C

[9] = test system: T2, PKAC-alpha
T2 construct: gene PRKACA

[10] = test system: T3, PKAC-beta
T3 construct: gene PRKACB

[11] = test system: PKMYT1
[12] = test system: PKN1
[13] = test system: PKN2
[14] = test system: PLK1
[15] = test system: PLK2
[16] = test system: PLK3
[17] = test system: PLK4
[18] = test system: PRKCD
[19] = test system: PRKCE
[20] = test system: PRKCH
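Note: KINOMEscan kinase panel screen.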

SMILES	%Inh [1]	%Inh [2]	%Inh [3]	%Inh [4]	%Inh [5]	%Inh [6]	%Inh [7]	%Inh [8]	%Inh [9]	%Inh [10]	%Inh [11]	%Inh [12]	%Inh [13]	%Inh [14]	%Inh [15]	%Inh [16]	%Inh [17]	%Inh [18]	%Inh [19]	%Inh [20]
O=c1cc(N2CCOCC2)nc2n(Cc3cccc(C(F)(F)F)c3)ccn12 [GSK2297543]	0%	11%	0%	0%	0%	28%	9%	1%	0%	8%	0%	29%	5%	3%	0%	0%	0%	8%	0%	9%
Cl.Oc1cccc(Nc2ccnc3cc(-c4ccncc4)ccc23)c1 [GW494601]	44%	28%	0%	0%	35%	75%	9%	85%	0%	0%	63%	0%	0%	30%	0%	0%	25%	0%	7%	0%
COc1ccc(COc2cc(-n3cnc4ccccc43)sc2C(N)=O)cc1 [GSK1024304]	0%	11%	0%	0%	17%	45%	5%	3%	0%	0%	0%	0%	0%	97.4%	90%	86%	4%	4%	0%	0%
c1ccc(-c2n[nH]cc2-c2ccnc3ccccc23)nc1 [GW271431]	0%	8%	0%	3%	0%	0%	15%	4%	9%	14%	3%	12%	0%	0%	0%	0%	0%	4%	3%	9%
CCc1ccnc(/C=C/c2n[nH]c3cc(Sc4ccccc4C(=O)NC)ccc23)c1	0%	0%	0%	0%	5%	0%	27%	0%	0%	0%	0%	9%	0%	0%	0%	0%	83%	9%	12%	0%
CC(C)Oc1ccc2c(-c3ccnc(Nc4ccc(N5CCN(C)CC5)cc4)n3)cnn2n1 [GW696155]	92.8%	37%	0%	42%	14%	47%	73%	87%	3%	0%	0%	31%	4%	25%	62%	95.9%	96.8%	0%	28%	0%
O=c1cc(N2CCOCC2)nc2n(Cc3cccc(F)c3)ccn12 [GSK2297430]	0%	11%	0%	0%	0%	21%	21%	0%	12%	12%	0%	20%	0%	1%	0%	0%	0%	2%	3%	31%
Fc1ccc(-c2ncn(CCCN3CCOCC3)c2-c2ccccn2)cc1 [SB-211742]	9%	0%	8%	0%	22%	47%	0%	27%	0%	32%	0%	0%	9%	12%	0%	0%	0%	28%	0%	0%
